In PubChem BioAssay AID1030 (National Center for Advancing Translational Sciences (NCATS), 2008):
Among all 220,000 compounds or so, about 16,000 (7.3%) were called active. A call without a number means that no potency is given here. Inconclusive results (about 25%) are left out. Calls come from the whole dose curve; as a rule, active = well fitted inhibition curve with a large enough effect (not every such curve was filed as active); inconclusive = small, poorly fitted or top-dose-only effect, or another doubt; inactive = no such curve, though single readings can be large or run the other way. The full list was thinned out, with actives kept by preference.

target: Aldehyde dehydrogenase 1A1 (Homo sapiens) (UniProt P00352); assay: qHTS Assay for Inhibitors of Aldehyde Dehydrogenase 1 (ALDH1A1); details: Purified ALDH1A1, NADH fluorescence, propionaldehyde substrate; series mostly up to 75.3 µM
Sequence (P00352 whole entry, looked up): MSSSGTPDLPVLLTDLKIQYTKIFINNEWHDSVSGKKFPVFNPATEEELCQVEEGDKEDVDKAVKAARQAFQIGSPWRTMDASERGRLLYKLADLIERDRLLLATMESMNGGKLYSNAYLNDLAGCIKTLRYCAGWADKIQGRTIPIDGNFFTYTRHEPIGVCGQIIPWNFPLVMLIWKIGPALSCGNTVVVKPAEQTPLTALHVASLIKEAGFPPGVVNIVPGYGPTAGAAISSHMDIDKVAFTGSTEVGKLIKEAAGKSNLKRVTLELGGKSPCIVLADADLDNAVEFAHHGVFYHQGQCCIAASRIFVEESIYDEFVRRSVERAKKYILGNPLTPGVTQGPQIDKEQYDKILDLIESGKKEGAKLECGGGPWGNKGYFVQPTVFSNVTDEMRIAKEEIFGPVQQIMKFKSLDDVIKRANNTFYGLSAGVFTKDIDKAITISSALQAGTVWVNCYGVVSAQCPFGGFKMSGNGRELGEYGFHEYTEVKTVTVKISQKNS
Potency is the fitted concentration of half-maximal effect.

Row | Compound | Potency
1 | CCCCCc1ccc(-c2ccc(OCC)cc2)nc1 | inactive
2 | CN1CCN(c2ccc(NC(=O)c3ccc4c(c3)OCCO4)cc2Cl)CC1 | inactive
3 | CCN=c1sc(C(=O)Nc2ccccc2)c(C)n1CC | inactive
4 | COc1cccc(CNC(=O)c2n[nH]c3ccccc23)c1 | inactive
5 | Cc1ccc(C(C)(C)C)c(OCCCCN2CCCC2)c1 | inactive
6 | N#Cc1c(NC(=O)CSc2nc3ccccc3c(=O)n2Cc2ccco2)sc2c1CCCC2 | 25.1 µM (active)
7 | Cc1cn(C)c(=O)n(C)c1=O | inactive
8 | C=CCn1c(=O)c2ccccc2n2c(SCC(=O)N3CCCc4ccccc43)nnc12 | 4.47 µM (active)
9 | c1ccc2c(c1)OCCOCCOCCO2 | inactive
10 | COc1ccc(C(=O)Nc2c(Cl)cc(Cl)cc2C(=O)N2CCC(C)CC2)cc1 | inactive
11 | Cc1ccnc(N2C(=O)c3ccccc3C2Nc2ccc3c(c2)OCCO3)c1 (centres undefined) | inactive
12 | CCN1CCN(C(c2cccnc2)c2cc(Cl)c3cccnc3c2O)CC1 (centres undefined) | 1.78 µM (active)
13 | Cc1ccc2c(c1)C(c1ccccc1)N(C(=O)c1ccc(S(=O)(=O)N3CCOCC3)cc1)CC(=O)N2 (centres undefined) | 7.94 µM (active)
14 | CCCC1NC(=S)NC(C)=C1C(C)=O (centres undefined) | inactive
15 | CCCCN(C(=O)c1ccc(OC(F)(F)F)cc1)c1c(N)n(CCC)c(=O)[nH]c1=O | inactive
16 | CSc1ccccc1C(=O)NCc1ccccc1 | inactive
17 | COc1ccc(NC(=S)Nc2ccc(S(N)(=O)=O)cc2)c(C)c1 | inactive
18 | Cc1cc(C)c2c(-n3cccc3)c(NC(=O)OCc3ccccc3)sc2n1 | inactive
19 | COc1ccc(CCNC(=O)CN(c2ccccc2)S(C)(=O)=O)cc1 | inactive
20 | Cc1cccc(NC(=O)c2ccc3nsnc3c2)c1C | inactive
21 | COc1ccc(C(=O)NNC(=O)c2cc(C)[nH]n2)cc1 | inactive
22 | N#CC1=C(SCc2ccccc2)NC(=O)C(C#N)C12CCCC2 (centres undefined) | 3.98 µM (active)
23 | COc1ccc(NC(=O)COC(=O)c2ccncc2)c(OC)c1 | inactive
24 | NS(=O)(=O)c1ccc(NC(=S)NC(=O)c2cccc(Br)c2)cc1 | 25.1 µM (active)
25 | O=C(C1=C[C@H](c2coc3ccccc3c2=O)C[C@H](OCc2ccc(CO)cc2)O1)N1CCOCC1 | inactive

Row | Compound | Potency
26 | Cc1ccc(NC(=O)CC2C(=O)N(Cc3ccccc3)C(=S)N2NC(=O)c2cccc(F)c2)c(C)c1 (centres undefined) | inactive
27 | COc1cccc(/C=C/C(=O)Nc2ccc3c(c2)OCCO3)c1 | inactive
28 | OC1CCCN(c2ncnc3c2nnn3Cc2c(F)cccc2Cl)C1 (centres undefined) | 7.94 µM (active)
29 | CS(=O)(=O)n1nc(-c2ccco2)nc1N | inactive
30 | CCCNC(=O)c1c(Cl)cnn1-c1ccc(C)cc1 | inactive
31 | CCn1c(-c2cccnc2Cl)nc2cc(C)c(C)cc21 | inactive
32 | CCCCCOC(=O)C1=C(C)Nc2nnnn2C1c1ccc(OC)c(OC)c1OC (centres undefined) | inactive
33 | CC(=O)Nc1ccc(CN2CCN(Cc3ccc(F)c(F)c3)C(CCO)C2)cc1 (centres undefined) | inactive
34 | Cn1c(=O)c([N+](=O)[O-])c(Oc2ccccc2)c2ccccc21 | 17.8 µM (active)
35 | CN(CCOc1ccccc1)Cc1nc2cc(Cl)ccc2c(=O)[nH]1 | inactive
36 | Cc1cc(/C=N/n2cnnc2)c(C)n1-c1cccc(C(=O)O)c1 | inactive
37 | COc1cc(NC(=O)COc2ccccc2Cl)ccc1NC(=O)C(C)C | inactive
38 | CCOC(=O)c1ccc(NC(=O)Cn2nnc(-c3ccc(C)cc3)n2)cc1 | inactive
39 | Cc1ccc(C(=O)CS(C)(=O)=O)cc1 | inactive
40 | COc1cccc(-n2c(=O)c3c(C)c(C(=O)N(C)C)sc3n(CC(=O)NCCc3ccc(OC)c(OC)c3)c2=O)c1 | inactive
41 | COCCCNC(=S)NC(=O)c1ccc([N+](=O)[O-])cc1 | 20 µM (active)
42 | COc1ccc(C)cc1NC(=O)CSc1ccc(Cl)cc1 | inactive
43 | C/C(=N\OC(=O)c1ccccc1)c1c(C)nc2cc(C)ccn12 | inactive
44 | COc1ccc(-c2nc3c(c4c2C[C@H](c2ccccc2)OC4)CN(S(=O)(=O)c2c(C)noc2C)CC3)c(C)c1 | 0.447 µM (active)
45 | CCCC(=O)Nc1cccc(NC(=S)NC(=O)C(C)Oc2ccc(Cl)cc2Cl)c1 (centres undefined) | 10 µM (active)
46 | COc1ccc(Br)cc1C(=O)Nc1cccc(C)c1C | inactive
47 | COc1ccc(C(=O)CSc2nccc(=O)[nH]2)cc1 | inactive
48 | CSCCC(NC(=O)C1CCC(C)CC1)C(=O)NCc1ccco1 (centres undefined) | inactive
49 | O=C1CSC(c2cccc(F)c2)N1c1ccccc1F (centres undefined) | 14.1 µM (active)
50 | O=C(N/N=C/C=C/c1ccco1)c1cccs1 | 2 µM (active)

Row | Compound | Potency
51 | Nc1[nH][nH]c(=O)c1N=Nc1ccc2c(c1)OCO2 | inactive
52 | Cc1nn(C)c(C)c1Sc1ccccc1N | inactive
53 | COC(=O)c1c(C(=O)OC)c2n(c1C)CCS2 | inactive
54 | CCC(C)(C)C1CCC(=NNC(=O)c2ccc(Br)o2)CC1 (centres undefined) | inactive
55 | O=c1[nH]c2cccnc2n(CCNc2ncc(C(F)(F)F)cc2Cl)c1=O | inactive
56 | Cc1cccc(N2CCN(c3ccc(C(N)=O)cc3[N+](=O)[O-])CC2)c1C | inactive
57 | COC(=O)c1cc(NC(=O)c2ccco2)ccc1N1CCOCC1 | inactive
58 | COc1ccc(OCCCn2cccc2/C=C2/C(=N)N3OC(C)=CC3=NC2=O)cc1 | inactive
59 | O=C(CSc1ncccn1)NCCc1ccccc1 | inactive
60 | CCCCn1c(O)c(N=NC(=O)Cn2c(C(F)(F)F)nc3ccccc32)c2ccccc21 | 4.47 µM (active)
61 | COc1ccc(C2(CNC(=O)Cc3ccc(OC)c(OC)c3)CCCC2)cc1 | inactive
62 | Cc1nnsc1C(=O)Nc1cccc(Cl)c1C | inactive
63 | C/C=C/C=C/C(=O)OCC(=O)Nc1ccc(Cl)cc1 | inactive
64 | Clc1ccc2nc(CSc3ccccc3)cn2c1 | inactive
65 | COc1cccc(OC)c1C(=O)NC(=S)Nc1ccc(N2CCOCC2)c(Cl)c1 | inactive
66 | COc1cccc(C(O)Cc2nc3ccccc3n2C)c1OC (centres undefined) | inactive
67 | CCOC(=O)c1cn(Cc2cccc(C)c2)nn1 | inactive
68 | CCN(CC(=O)NCCc1ccccc1)S(=O)(=O)c1ccc(C)cc1 | inactive
69 | Cc1noc(C)c1S(=O)(=O)Nc1ccc(C(=O)N2CCN(c3ccc(F)cc3)CC2)cc1 | inactive
70 | O=C(CN1CCN(c2ccc(Cl)cc2)CC1)N1CCCC1 | inactive
71 | CC1=CC(C)(C)NC(=S)N1c1ccccc1 | inactive
72 | CCN1CCC2(CCN(Cc3cn[nH]c3-c3ccc(OC)c(F)c3)C2)C1 (centres undefined) | inactive
73 | CCn1cc(/C=C2/SC(=S)NC2=O)c(C)n1 | inactive
74 | CCC(C)[C@@H](N)C(=O)O (some centres undefined) | inactive
